Data on 27 compounds can be found in PubChem BioAssay (NCATS).

Test [1] in a line: Viability qHTS for spleen associated tyrosine kinase inhibitor (SYKi) naive MV4-11 cells (AID 1963823). Further: nearly all actives have a fitted effect of over 40% in size. In short, it runs like this:
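CellTiter-Glo luminescence, 10 min room-temperature incubation, gave viability. Cells: naive MV4-11 (500/well), treated 72 hr at 37 C, 5% CO2.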
On the technique in general: In qHTS, concentration-response curves come from the screen itself.

The nature of test [2]: Viability qHTS for spleen associated tyrosine kinase inhibitor (SYKi) drug resistant MV4-11 cells (AID 1963824). Further: nearly all actives have a fitted effect of over 35% in size. In short, it runs like this:
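CellTiter-Glo luminescence, read 10 min after reagent addition, reports viability after a 72 hr compound exposure. Cells are an MV4-11 line made resistant to SYK inhibition, seeded at 500 per well onto compound-containing plates.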

Results filed as inconclusive are left out. A number with no mark means an inactive call. Active and inactive are the calls of the source. The call rests on the fitted dose curve; in most records, active means well fitted cell-killing curve with a large enough effect; inconclusive means small, poorly fitted or top-dose-only effect, or effect the other way; inactive means no such curve, though single readings can be large or run the other way.
Potency means the concentration at half of the fitted maximal effect.

For the compound `O=c1ccc2ccc(OCCCCN3CCN(c4cccc5sccc45)CC3)cc2[nH]1`, the results for the Potency in test [1] and in test [2] were 10.3 µM (active) and 7.31 µM (active), respectively.
The corresponding values for `CC/C=C\CC1C(=O)C=CC1(CCCCC1CCC(=O)O1)OC(C)=O` (centres undefined) are 12.8 µM (active) and 7.18 µM (active).
The corresponding values for `COc1ccc(C(=O)Nc2ncc(-c3ccc(C(=O)O)cc3)s2)cc1` are 0.461 µM (active) and 0.461 µM (active).
In the same order, the values of `CCC1=CC2CN(C1)Cc1c([nH]c3ccccc13)[C@@](C(=O)OC)(c1cc3c(cc1OC)N(C)[C@H]1[C@@](O)(C(=O)OC)[C@H](OC(C)=O)[C@]4(CC)C=CCN5CC[C@]31[C@@H]54)C2` (some centres undefined) are 0.0252 µM (active) and 0.0126 µM (active).
As for `CC/C=C/C=C/C1(C)OC(CC(CO)OC)=CC1=O` (centres undefined), the Potency in test [1] was 20.6 µM (active); in test [2], 23.1 µM (active).
In the same order, the values of `CCN(CC)C(=O)C(c1ccccc1)N1CCN(c2ccc(NC(=O)c3ccccc3-c3cccnc3)cc2F)CC1` (centres undefined) are “inactive” and “inactive”.
As for `CCOC(=O)c1c(C)nn(-c2cccc([N+](=O)[O-])c2)c1C`, the Potency result in test [1] and in test [2] was “inactive” each time.
As to `CS(=O)(=O)c1ccc([C@@H](CC2CCCC2)C(=O)Nc2cnccn2)cc1Cl`, the results for the Potency in test [1] and in test [2] were 31.6 µM (active) and 25.1 µM (active), respectively.
In the same order, the values of `O=C(/C=C/c1c(C(=O)O)[nH]c2cc(Cl)cc(Cl)c12)Nc1ccccc1` are “inactive” and “inactive”.
Regarding `COc1cc(O[C@@H]2O[C@H](CO)[C@@H](O)[C@H](O)[C@H]2O)c(CCC(=O)OC[C@H]2O[C@@H](Oc3cc(OC)c(C4OC(=O)C(C)(O)C4O)cc3CCC(=O)O)[C@H](O)[C@@H](O)[C@@H]2O)cc1C1OC(=O)C(C)(O)C1O` (some centres undefined), the viability (% of control) in test [1] is 77% [at 9.25 µM]. Also, the viability, % of control in test [2] is 81.1% [at 9.25 µM].
Consider `O=C1NC2CCc3nc4ccccc4c(=O)n3C2=Nc2ccccc21` (centres undefined), for which the Potency result in test [1] and in test [2] was “inactive” throughout.
Regarding `Cc1ccc(Cc2c(C)nc3nc(SCC(=O)NCCN4CCNCC4)nn3c2C)cc1`, the Potency entry in test [1] and in test [2] was “inactive” each time.
With `CC(O)(CC(=O)O)CC(=O)O[C@@H]1[C@@H](O)[C@H](OCCc2ccccc2)O[C@H](CO)[C@H]1O` (some centres undefined), the Potency entry in test [1] and in test [2] was “inactive” in each case.
In the case of `C=C(C)C(=O)OC1CC2(C)OC(=CC2=O)C(=C)CC2OC(=O)C(COC)C12` (centres undefined), the Potency in test [1] and in test [2] was 1.61 µM (active) throughout.
Turning to `O=C(/C=C/c1ccc(O)cc1)N[C@@H](Cc1ccc(O)cc1)C(=O)O`, the Potency entry in test [1] and in test [2] was “inactive” throughout.
On to `O=C(CC1NCCC[C@H]1O)Cn1cnc2cc(Br)c(Cl)cc2c1=O` (some centres undefined), for which the Potency result in test [1] and in test [2] was “inactive” in each case.
On to `C[C@@H]1O[C@@H](O[C@H]2[C@H](O)[C@@H](O[C@@H]3O[C@H](CO)[C@H](O)[C@H](O)[C@H]3O)[C@H](O[C@H]3CC[C@@]4(C)C(CC[C@]5(C)C4CC=C4[C@@H]6CC(C)(C)CC[C@]6(C(=O)O[C@@H]6O[C@H](CO)[C@@H](O)[C@H](O)[C@H]6O)CC[C@]45C)C3(C)C)O[C@@H]2C(=O)O)[C@H](O)[C@H](O)[C@H]1O` (some centres undefined), for which, in test [1], the viability (% of control) is 82.7% [at 9.25 µM]. Moreover, in test [2], the viability, % of control is 90.8% [at 9.25 µM].
Consider `CC(C)C1(O[C@@H]2O[C@H](CO)[C@@H](O)[C@H](O)[C@H]2O)CC=C(CO)CC1` (some centres undefined), for which the Potency result in test [1] and in test [2] was “inactive” each time.
Take `CC1=C2C[C@H]3O[C@@]3(C)CCC3O[C@@]3(C)C[C@@]2(O)OC1=O` (some centres undefined): the Potency entry in test [1] and in test [2] was “inactive” throughout.
Turning to `COC(=O)C1=COC(O[C@@H]2O[C@H](CO)[C@@H](O)[C@H](O)[C@H]2O)/C(=C\COC(=O)c2ccc(OC3OC(CO)C(O)C(O)C3O)c(OC)c2)C1CC(=O)OCCc1ccc(O)cc1` (some centres undefined), in test [1], the viability (% of control) is 83.5% [at 9.25 µM]. Besides, the viability, % of control in test [2] is 105% [at 9.25 µM].
On to `COc1cc(Br)c(Nc2nc(-c3c(C)nc4ncccn34)cs2)c(Br)c1`, for which the Potency in test [1] and in test [2] was 1.16 µM (active) in each case.
Regarding `O=C(/C=C/c1ccc(O)c(O)c1)OCc1ccccc1O[C@@H]1O[C@H](CO)[C@@H](O)[C@H](O)[C@H]1O`, the Potency entry in test [1] and in test [2] was “inactive” each time.
As for `CCC[C@@H]1C[C@@H](C(=O)N[C@H](C(C)Cl)[C@H]2O[C@H](SC)[C@H](O)[C@@H](O)[C@H]2O)N(C)C1` (some centres undefined), the Potency result in test [1] and in test [2] was “inactive” each time.
For the compound `O=C(c1c(F)ccc(NS(=O)(=O)N2CC[C@@H](F)C2)c1F)c1c[nH]c2ncc(-c3cnc(C4CC4)nc3)cc12`, the Potency in test [1] is 6.51 µM (active); in test [2], 8.2 µM (active).
As to `CC(C)(C)c1nnc(NS(=O)(=O)c2ccccc2)s1`, the Potency result in test [1] and in test [2] was “inactive” each time.
Consider `CC(/C=C/C1(O)C2(C)COC1(C)CC(=O)C2)O[C@@H]1O[C@H](CO)[C@@H](O)[C@H](O)[C@H]1O` (some centres undefined), for which the Potency entry in test [1] and in test [2] was “inactive” throughout.
As for `COc1cc(NC(=O)Nc2cccc(CNC(=O)O[C@H]3CCOC3)c2)ccc1-c1cnco1`, the Potency was 1.3 µM (active) in test [1] and 0.82 µM (active) in test [2].
